Consider seven compounds from ChEMBL document CHEMBL2218924, “A broad activity screen in support of a chemogenomic map for kinase signalling research and drug discovery” (Biochem J, 2013).

In assay [1] the target is Mitogen-activated protein kinase 10 (Homo sapiens) (UniProt P53779). The following applies: at 10 µM.
In assay [2] the target is Vascular endothelial growth factor receptor 2 (Homo sapiens) (UniProt P35968). The conditions noted are these: at 1 µM.
The target is the same in assay [3]. The conditions noted are these: at 10 µM.
The target of assay [4] is LIM domain kinase 1 (Homo sapiens) (UniProt P53667). The conditions noted are these: at 1 µM.
The target is the same in assay [5]. The conditions noted are these: at 10 µM.
Assay [6] deals with T1, Serine/threonine-protein kinase STK11 (Homo sapiens) (UniProt Q15831).
T1 sequence (whole entry): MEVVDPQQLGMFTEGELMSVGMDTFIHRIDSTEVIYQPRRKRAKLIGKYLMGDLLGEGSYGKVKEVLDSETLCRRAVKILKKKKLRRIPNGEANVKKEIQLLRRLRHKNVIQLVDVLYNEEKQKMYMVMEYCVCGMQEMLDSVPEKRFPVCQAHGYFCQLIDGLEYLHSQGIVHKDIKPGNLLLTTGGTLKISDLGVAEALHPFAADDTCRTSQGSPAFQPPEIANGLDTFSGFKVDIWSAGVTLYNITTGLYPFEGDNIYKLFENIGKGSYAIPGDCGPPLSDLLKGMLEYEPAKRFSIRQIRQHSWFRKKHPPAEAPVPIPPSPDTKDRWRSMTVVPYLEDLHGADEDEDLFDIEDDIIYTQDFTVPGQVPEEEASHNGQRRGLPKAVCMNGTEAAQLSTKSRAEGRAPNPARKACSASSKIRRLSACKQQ
The conditions noted are these: at 1 µM.

Assay [7] concerns the target T1, Serine/threonine-protein kinase STK11 (Homo sapiens). The following applies: at 10 µM.
Assay [8] concerns the target Serine/threonine-protein kinase 10 (Homo sapiens) (UniProt O94804). The following applies: at 1 µM.
The target is the same in assay [9]. The following applies: at 10 µM.
The target of assay [10] is Tyrosine-protein kinase Lck (Homo sapiens) (UniProt P06239). The following applies: at 1 µM.
Assay [11] shares this target. The conditions noted are these: at 10 µM.
Assay [12] has the same target. The conditions noted are these: at 1 µM. The source holds these as a separate data set.
The target is the same in assay [13]. The conditions noted are these: at 10 µM. This is another data set of the same source.
For assay [14], the target named is Tyrosine-protein kinase Lyn (Homo sapiens) (UniProt P07948). The following applies: at 1 µM.
For assay [15] the target is unchanged. The conditions noted are these: at 10 µM.
Assay [16] has as its target Mitogen-activated protein kinase 3 (Homo sapiens) (UniProt P27361). The following applies: at 1 µM.
The target is the same in assay [17]. The following applies: at 10 µM.
In assay [18] the target is Mitogen-activated protein kinase 1 (Homo sapiens) (UniProt P28482). The conditions noted are these: at 1 µM.
The target is the same in assay [19]. The conditions noted are these: at 10 µM.
Assay [20] has as its target MAP kinase-activated protein kinase 2 (Homo sapiens) (UniProt P49137). The following applies: at 1 µM.

The structures appear in SMILES notation.

Sequence of Vascular endothelial growth factor receptor 2 (Homo sapiens) (P35968 whole entry): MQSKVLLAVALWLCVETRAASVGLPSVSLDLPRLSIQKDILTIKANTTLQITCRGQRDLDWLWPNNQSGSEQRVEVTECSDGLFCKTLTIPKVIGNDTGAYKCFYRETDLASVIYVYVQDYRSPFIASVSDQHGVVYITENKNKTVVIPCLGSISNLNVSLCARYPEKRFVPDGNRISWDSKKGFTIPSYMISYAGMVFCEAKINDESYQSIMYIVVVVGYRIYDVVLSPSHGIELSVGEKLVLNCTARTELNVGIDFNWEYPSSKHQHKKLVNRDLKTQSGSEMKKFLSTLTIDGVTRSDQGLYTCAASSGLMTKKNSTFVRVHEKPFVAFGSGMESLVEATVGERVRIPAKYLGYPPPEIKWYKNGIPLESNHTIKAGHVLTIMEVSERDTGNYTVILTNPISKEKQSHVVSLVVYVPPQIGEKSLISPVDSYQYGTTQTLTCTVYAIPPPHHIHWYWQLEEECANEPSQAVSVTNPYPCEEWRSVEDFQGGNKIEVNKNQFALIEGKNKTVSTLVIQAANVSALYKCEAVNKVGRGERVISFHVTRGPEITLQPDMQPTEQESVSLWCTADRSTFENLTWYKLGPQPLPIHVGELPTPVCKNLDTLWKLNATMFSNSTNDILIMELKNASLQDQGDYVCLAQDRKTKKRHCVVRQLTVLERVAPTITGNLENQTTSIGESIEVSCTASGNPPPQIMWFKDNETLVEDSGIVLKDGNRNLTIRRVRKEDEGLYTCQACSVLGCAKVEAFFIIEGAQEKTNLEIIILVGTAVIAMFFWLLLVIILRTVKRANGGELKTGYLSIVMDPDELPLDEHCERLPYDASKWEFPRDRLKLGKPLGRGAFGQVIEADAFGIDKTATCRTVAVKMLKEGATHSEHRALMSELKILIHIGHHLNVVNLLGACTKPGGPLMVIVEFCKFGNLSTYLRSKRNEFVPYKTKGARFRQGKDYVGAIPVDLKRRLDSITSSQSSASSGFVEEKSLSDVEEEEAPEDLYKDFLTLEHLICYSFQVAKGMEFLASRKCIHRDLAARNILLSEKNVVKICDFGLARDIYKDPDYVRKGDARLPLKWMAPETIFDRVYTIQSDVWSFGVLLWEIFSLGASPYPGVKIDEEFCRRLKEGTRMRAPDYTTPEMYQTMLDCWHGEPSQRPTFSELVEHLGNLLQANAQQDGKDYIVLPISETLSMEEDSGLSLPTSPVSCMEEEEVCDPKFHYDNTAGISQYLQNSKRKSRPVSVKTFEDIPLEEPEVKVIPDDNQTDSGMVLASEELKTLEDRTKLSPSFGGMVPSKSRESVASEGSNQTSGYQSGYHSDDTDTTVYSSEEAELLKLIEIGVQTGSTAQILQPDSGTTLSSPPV
Sequence of MAP kinase-activated protein kinase 2 (Homo sapiens) (P49137 whole entry, looked up): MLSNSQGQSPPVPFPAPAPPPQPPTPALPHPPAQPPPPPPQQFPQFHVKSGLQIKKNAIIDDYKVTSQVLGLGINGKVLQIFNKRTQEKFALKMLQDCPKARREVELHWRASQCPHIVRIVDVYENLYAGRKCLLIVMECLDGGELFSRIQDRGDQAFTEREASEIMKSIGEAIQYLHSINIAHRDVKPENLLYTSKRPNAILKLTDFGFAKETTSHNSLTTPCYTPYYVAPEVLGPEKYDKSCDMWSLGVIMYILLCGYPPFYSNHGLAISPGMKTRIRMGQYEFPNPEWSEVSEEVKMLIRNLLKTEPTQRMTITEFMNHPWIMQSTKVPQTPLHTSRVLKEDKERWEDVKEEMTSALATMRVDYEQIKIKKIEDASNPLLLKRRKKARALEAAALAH
Sequence of Mitogen-activated protein kinase 3 (Homo sapiens) (P27361 whole entry): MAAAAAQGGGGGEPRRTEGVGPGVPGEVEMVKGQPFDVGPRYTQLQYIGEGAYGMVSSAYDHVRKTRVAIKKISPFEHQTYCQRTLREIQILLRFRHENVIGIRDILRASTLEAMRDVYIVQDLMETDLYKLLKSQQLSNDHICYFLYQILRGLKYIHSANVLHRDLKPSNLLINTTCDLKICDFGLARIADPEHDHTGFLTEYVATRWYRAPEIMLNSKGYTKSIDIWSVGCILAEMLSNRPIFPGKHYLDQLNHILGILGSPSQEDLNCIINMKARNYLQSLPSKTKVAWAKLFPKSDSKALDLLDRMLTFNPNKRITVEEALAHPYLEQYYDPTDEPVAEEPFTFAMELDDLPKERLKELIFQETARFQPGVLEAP
Sequence of Mitogen-activated protein kinase 10 (Homo sapiens) (P53779 whole entry): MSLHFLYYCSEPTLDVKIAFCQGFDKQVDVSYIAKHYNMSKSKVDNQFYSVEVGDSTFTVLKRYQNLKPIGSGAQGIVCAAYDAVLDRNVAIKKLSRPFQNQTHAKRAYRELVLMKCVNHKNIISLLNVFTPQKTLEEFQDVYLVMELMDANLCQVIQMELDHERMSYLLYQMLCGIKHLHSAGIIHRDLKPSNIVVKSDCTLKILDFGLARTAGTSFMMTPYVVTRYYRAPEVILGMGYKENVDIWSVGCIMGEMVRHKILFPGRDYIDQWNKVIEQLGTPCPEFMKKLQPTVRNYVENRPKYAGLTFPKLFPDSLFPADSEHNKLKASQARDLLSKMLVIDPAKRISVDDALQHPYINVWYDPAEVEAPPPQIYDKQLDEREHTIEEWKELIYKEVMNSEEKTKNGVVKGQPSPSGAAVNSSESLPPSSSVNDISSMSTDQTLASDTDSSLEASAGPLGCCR
Sequence of LIM domain kinase 1 (Homo sapiens) (P53667 whole entry, looked up, the tested form may be a part): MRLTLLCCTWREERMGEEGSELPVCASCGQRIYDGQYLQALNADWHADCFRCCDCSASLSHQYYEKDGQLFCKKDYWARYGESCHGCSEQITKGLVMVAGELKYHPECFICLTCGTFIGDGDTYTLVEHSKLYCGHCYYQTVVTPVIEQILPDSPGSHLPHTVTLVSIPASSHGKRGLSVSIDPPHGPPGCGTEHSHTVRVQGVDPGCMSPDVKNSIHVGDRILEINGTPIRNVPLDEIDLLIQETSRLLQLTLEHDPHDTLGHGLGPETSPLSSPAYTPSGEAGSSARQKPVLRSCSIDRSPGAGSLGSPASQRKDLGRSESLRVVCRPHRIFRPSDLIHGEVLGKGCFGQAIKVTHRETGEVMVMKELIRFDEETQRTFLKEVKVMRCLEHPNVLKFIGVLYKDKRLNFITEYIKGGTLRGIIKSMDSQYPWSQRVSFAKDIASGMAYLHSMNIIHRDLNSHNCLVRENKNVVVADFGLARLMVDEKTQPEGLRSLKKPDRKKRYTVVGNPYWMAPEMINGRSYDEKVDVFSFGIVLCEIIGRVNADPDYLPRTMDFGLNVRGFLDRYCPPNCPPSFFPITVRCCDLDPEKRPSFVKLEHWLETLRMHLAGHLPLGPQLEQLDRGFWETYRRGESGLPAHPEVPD
Sequence of Tyrosine-protein kinase Lyn (Homo sapiens) (P07948 2-512 limits assumed): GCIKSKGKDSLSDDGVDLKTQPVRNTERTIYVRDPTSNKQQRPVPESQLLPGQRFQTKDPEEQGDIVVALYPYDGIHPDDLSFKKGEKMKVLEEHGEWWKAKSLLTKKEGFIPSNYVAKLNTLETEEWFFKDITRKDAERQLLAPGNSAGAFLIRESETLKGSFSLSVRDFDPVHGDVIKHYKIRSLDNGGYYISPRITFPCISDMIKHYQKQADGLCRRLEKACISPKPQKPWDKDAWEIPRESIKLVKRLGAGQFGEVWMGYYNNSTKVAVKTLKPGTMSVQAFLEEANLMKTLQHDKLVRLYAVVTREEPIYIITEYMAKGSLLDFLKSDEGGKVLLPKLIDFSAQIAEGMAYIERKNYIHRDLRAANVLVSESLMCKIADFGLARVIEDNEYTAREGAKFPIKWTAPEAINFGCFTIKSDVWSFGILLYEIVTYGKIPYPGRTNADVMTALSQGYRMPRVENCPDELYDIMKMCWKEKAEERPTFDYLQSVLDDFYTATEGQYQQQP
Sequence of Serine/threonine-protein kinase 10 (Homo sapiens) (O94804 whole entry, looked up): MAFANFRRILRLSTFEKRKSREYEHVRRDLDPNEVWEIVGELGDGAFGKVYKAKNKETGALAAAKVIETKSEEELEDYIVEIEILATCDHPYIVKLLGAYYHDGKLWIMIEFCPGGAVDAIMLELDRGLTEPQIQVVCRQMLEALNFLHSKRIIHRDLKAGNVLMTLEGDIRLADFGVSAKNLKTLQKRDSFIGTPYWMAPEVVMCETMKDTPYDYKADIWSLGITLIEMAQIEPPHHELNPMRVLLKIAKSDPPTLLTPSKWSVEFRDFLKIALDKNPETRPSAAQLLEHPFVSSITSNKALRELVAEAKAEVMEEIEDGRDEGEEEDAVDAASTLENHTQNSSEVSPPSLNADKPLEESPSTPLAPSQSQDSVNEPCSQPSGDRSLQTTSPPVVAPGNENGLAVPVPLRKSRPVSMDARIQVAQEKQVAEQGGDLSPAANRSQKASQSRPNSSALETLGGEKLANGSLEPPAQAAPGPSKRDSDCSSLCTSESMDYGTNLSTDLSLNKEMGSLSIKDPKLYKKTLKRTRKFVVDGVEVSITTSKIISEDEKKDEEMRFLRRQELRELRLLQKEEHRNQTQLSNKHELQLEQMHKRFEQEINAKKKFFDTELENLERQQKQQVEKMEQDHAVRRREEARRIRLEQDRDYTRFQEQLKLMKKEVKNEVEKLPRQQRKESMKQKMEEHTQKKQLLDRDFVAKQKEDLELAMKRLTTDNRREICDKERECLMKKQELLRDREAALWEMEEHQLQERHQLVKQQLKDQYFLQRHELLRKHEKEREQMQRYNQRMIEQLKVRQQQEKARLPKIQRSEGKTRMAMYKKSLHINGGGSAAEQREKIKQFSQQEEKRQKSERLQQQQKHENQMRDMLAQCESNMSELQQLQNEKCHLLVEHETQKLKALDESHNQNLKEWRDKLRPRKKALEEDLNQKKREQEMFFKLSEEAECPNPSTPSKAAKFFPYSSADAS

Take `O=Nc1c(-c2c(O)[nH]c3ccccc23)[nH]c2ccccc12`: the residual activity is -2% in assay [1]; 4% in assay [2]; 1% in assay [3]; 61% in assay [4]; 21% in assay [5]; 83% in assay [6]. The residual activity in [7] was found to be 44%; in assay [8], 66%; in assay [9], 71%; in assay [10], 13%; in [11], 6%; in assay [12], 22%. In addition, the residual activity in [13] was determined as 17%; in [14] it was 8%; in assay [15], 2%; in assay [16], 114%; in assay [17], 101%; in assay [18], 104%. The residual activity in assay [19] stood at 103%; in assay [20], 101%.

Consider `O=c1cc(-c2cccc3c2Sc2ccccc2S3)oc(N2CCOCC2)c1`, for which the residual activity in [1] amounted to 89%; in assay [2], 90%; in [3], 89%; in assay [4] it was 98%; in assay [5], 92%; in assay [6], 95%. In addition, the residual activity in assay [7] was 99%; in [8], 98%; in assay [9] it was 101%; in assay [10], 103%; in [11], 94%; in assay [12], 112%. Moreover, the residual activity in assay [13] was found to be 102%; in assay [14], 92%; in assay [15], 86%; in assay [16], 110%; in assay [17], 125%; in assay [18] it was 107%. The residual activity in [19] and in assay [20] was 100% each time.

Regarding `Cc1nc2cc3nc(-c4cccs4)cnc3cc2n1C`, the residual activity in [1] came to 107%; in assay [2], 36%; in assay [3] it was 5%; in assay [4], 116%; in assay [5] it was 99%; in assay [6] it was 97%. The residual activity in assay [7] was 107%; in [8] it was 107%; in assay [9] it was 99%; in assay [10] it was 112%; in assay [11], 54%; in [12], 89%. The residual activity in [13] came to 48%; in assay [14], 91%; in assay [15], 32%; in assay [16], 114%; in assay [17], 95%; in assay [18] it was 100%. The residual activity in [19] turned out to be 103%; in assay [20], 104%.

As for `COc1cc2ncnc(N3CCN(C(=O)Nc4ccc(Oc5ccccc5)cc4)CC3)c2cc1OC`, the residual activity was 89% in assay [1]; 80% in assay [2]; 38% in assay [3]; 54% in assay [4]; 14% in [5]; 99% in assay [6]. Also, the residual activity amounted to 89% in [7]; 90% in [8]; 85% in assay [9]; 98% in assay [10]; 59% in assay [11]; 92% in assay [12]. Besides, the residual activity in [13] came out at 68%; in assay [14], 98%; in [15] it was 100%; in assay [16] it was 76%; in assay [17], 95%; in [18] it was 106%. For the same compound, the residual activity in [19] is 105%; in [20] it was 99%.

`COc1ccc(C(=O)Nc2sc3c(c2C(N)=O)CCCC3)cc1OC`: the residual activity is 69% in assay [1]; 71% in [2]; 75% in assay [3]; 102% in assay [4]; 86% in assay [5]; 104% in assay [6]. For the same compound, the residual activity in [7] came to 105%; in assay [8], 100%; in [9], 87%; in [10], 100%; in assay [11], 103%; in assay [12] it was 88%. The residual activity in [13] was found to be 84%; in assay [14] it was 69%; in assay [15], 46%; in assay [16], 97%; in assay [17] it was 86%; in assay [18] it was 111%. The residual activity in assay [19] amounted to 109%; in assay [20], 70%.

`O=C1NC(=O)/C(=C/c2ccc3c(c2)OC(F)(F)O3)S1`: the residual activity in assay [1] was 83%; in [2] it was 105%; in [3] it was 97%; in [4] it was 110%; in [5], 88%; in assay [6] it was 102%. The residual activity in assay [7] came out at 94%; in assay [8], 89%; in [9], 89%; in [10], 125%; in assay [11], 128%; in assay [12], 87%. Besides, the residual activity in assay [13] amounted to 91%; in [14] it was 100%; in assay [15], 65%; in assay [16] it was 90%; in [17], 77%; in [18] it was 104%. For the same compound, the residual activity in assay [19] was found to be 107%; in [20], 93%.

Turning to `CC[n+]1c(/C=C/N(C)c2ccccc2)n(-c2ccccc2)c2ccc(-c3nc4ccccc4s3)cc21`, the residual activity in [1] was found to be 93%; in [2], 109%; in assay [3], 87%; in assay [4], 124%; in assay [5], 96%; in assay [6], 98%. In addition, the residual activity in assay [7] was 104%; in assay [8], 107%; in assay [9] it was 92%; in assay [10], 133%; in assay [11], 322%; in assay [12] it was 92%. In addition, the residual activity turned out to be 65% in assay [13]; 73% in [14]; 73% in [15]; 111% in [16]; 96% in [17]; 105% in assay [18]. The residual activity was 100% in assay [19] and 95% in [20].
